Target: Glucose transporter (Leishmania mexicana) (UniProt O61059)
Assay: ST_JUDE_LEISH: Cytotoxicity at 2uM final concentration against transgenic Leishmania Mexicana promastigotes LmGT2 that are glucose transport deficient and complemented with the L. Mexicana glucose transporter 2. Activity is measured by DNA content using SYBR green in vitro
Format: functional

| Compound | inhibition |
| --- | --- |
| CN1CCCC1CNS(=O)(=O)c1ccc(C(=O)NCC2CC2)cc1 (stereo not given) | 1.36% |
| COc1ccc2nccc([C@@H](O)CN3CCC(NC(=O)c4cccc(C(=O)c5ccccc5)c4)CC3)c2c1 | 0.47% |
| COc1cccc(NC(=O)Nc2ccc(Nc3nc(C)cc(N4CCCC4)n3)cc2)c1 | 1.4% |
| CCN(CCC1(c2ccc(Cl)c(Cl)c2)CN(C(=O)c2cc(OC)c(OC)c(OC)c2)CCO1)C1CC2c3ccccc3CC21 (stereo not given) | -0.3% |
| Cn1c(NCc2cc(F)cc3c2OCOC3)nc2cc(Nc3ccnc(Nc4cccc(CS(C)(=O)=O)c4)n3)ccc21 | 1.18% |
| COc1ccc(NC(=O)/C=C/c2ccc(Oc3ccccc3Cl)c([N+](=O)[O-])c2)cc1OCCN(C(C)C)C(C)C | -1.59% |
| OC1=C2C(=Nc3ccccc3SC2c2cccs2)c2ccccc21 (stereo not given) | 1.64% |
| CCNc1cc(C)nc(Nc2ccc(NC(=O)c3ccco3)cc2)n1 | -0.01% |
| COc1ccccc1C1CCN(C2CCC(NC(=O)c3cc4ccccc4[nH]3)CC2)CC1 (stereo not given) | 2.29% |
| COc1cccc(CN2CCCC(CCC(=O)Nc3ccc(C(F)(F)F)cc3)C2)c1O (stereo not given) | 1.85% |
| O=S(=O)(Nc1cccc(CCN2CCCCC2CCN2CCCC2)c1)c1ccc(-c2ccccc2)cc1 (stereo not given) | -2.73% |
| CCc1ccc(NC(=O)c2ccc(CN3CCCN(Cc4cccc(C)c4)CC3)cc2)cc1 | 5.79% |
| CC(C)CCn1c(Sc2ccc(C#N)c([N+](=O)[O-])c2)nnc1-c1ccccc1Cl | 1.46% |
| COc1ccc2c(c1)c(C1CCN(CCCCNC(=O)c3ccc(-c4ccc(C(F)(F)F)cc4)cc3)CC1)cn2C(C)C | 0.76% |
| COc1cc(NC(=O)CCCCCCCN2CCN(C)CC2)c2ncccc2c1 | 1.09% |
| O=C(Nc1ccsc1C(=O)NC1CCCCC1)c1ccc(F)cc1 | -0.45% |
| COc1ccc(-c2ccc(CNC3Cc4ccccc4C3)cc2)cc1S(=O)(=O)NCCN1CCCC1 | -0.28% |
| CCCCCN1CCC(NS(=O)(=O)c2cccc(C(=O)Nc3cccc(C(F)(F)F)c3)c2)C1 (stereo not given) | 4.07% |
| CN1CCN(c2ccc(Nc3c(C(N)=O)cnc4cc(-c5ccoc5)ccc34)cc2)CC1 | 3.57% |
| CC1CCCCN1CCCNC(=O)c1cccc(-c2cc3cc(Cl)c(Cl)cc3[nH]2)c1 (stereo not given) | 4.99% |

| Compound | inhibition |
| --- | --- |
| Cc1cccc(-c2nn(-c3ccccc3)c3[nH]c(=O)c(CN4CCSCC4)cc23)c1 | 1.18% |
| Cc1ccccc1C1CCN(C2CCC(NC(=O)c3cc(-c4ccc(Cl)cc4)cs3)CC2)CC1 (stereo not given) | -2.52% |
| COc1ccc2c(ccc3c2ncc2c(=O)n(-c4ccccc4)[nH]c23)c1 | -0.76% |
| CCn1c(Sc2ccc(C#N)c([N+](=O)[O-])c2)nnc1-c1cccc(Cl)c1 | 11.8% |
| CCc1c(C(=O)NC2CCC(N3CCC(c4ccccc4OC)CC3)CC2)[nH]c2ccc(Br)cc12 (stereo not given) | -0.91% |
| CN(Cc1ccc(NC(=O)CCC2CCN(C(=O)/C=C/c3ccc(Cl)c(Cl)c3)CC2)cc1)C1CCOCC1 | -1.91% |
| CC(C)(C)COc1ccc2c(N)n[nH]c2c1 | -0.66% |
| CCOc1cc(-c2nnc3[nH]c(=O)n(C)c(=O)c3n2)ccc1OC(C)C | -1.04% |
| CC(=O)Nc1cccc(Nc2c3ccccc3nc3ccccc23)c1 | 0.54% |
| CCN(CC)CCOc1ccc(Nc2ncc3cc(-c4c(Cl)cccc4Cl)c(=O)n(C)c3n2)cc1 | 17.9% |
| CC(=O)Nc1cccc(C(=O)Nc2nc3ccc(-c4cc(=O)[nH]c(Nc5ccccc5Cl)n4)cc3[nH]2)c1 | 5.36% |
| CC[C@H]1CN2CCc3cc(OC)c(OC)cc3[C@@H]2C[C@@H]1CC1=NCCc2c1[nH]c1ccc(OCc3ccccc3)cc21 | 2.89% |
| N#Cc1cccc(C(=O)Nc2ccc(-c3ccc(CN4CCCC4)cc3)cc2)c1 | 3.78% |
| CCCc1ccccc1Nc1nc(C)cc(N(CC)CCCN2CCCCC2)n1 | 5.53% |
| COc1c(C2=CCN(CCCCNC(=O)c3ccc(-c4ccc(C#N)cc4)cc3)CC2)ccc2c1CCCC2 | 0.06% |
| CNC(=O)C(NC(=O)c1ccccc1C(=O)OC)c1ccccc1 (stereo not given) | -2.13% |
| CC(=O)CSC(C=Cc1ccc(N(C)C)cc1)=Nc1ccccc1 | 63.3% |
| COc1ccc(Cl)cc1N1CCN(CCCNC(=O)c2ccc(-c3nc4cc(Cl)c(C)cc4[nH]3)s2)CC1 | 1.42% |
| NS(=O)(=O)c1cccc(Nc2nccc(-c3c(-c4cccc(NC(=O)c5c(F)cccc5F)c4)nn4ccccc34)n2)c1 | 1.61% |
| COc1ccccc1C(C)NCC(=O)Nc1cc(C(F)(F)F)ccc1Cl (stereo not given) | 0.58% |
